Source: PubChem
AmpC inh detg: inhibitors of E. coli AmpC beta-lactamase with detergent. P00811. AmpC hydrolysis of nitrocefin, absorbance 480 nm, 0.01% Triton. Potency, µM (series often up to 114 µM), for inactives: top-dose activity change, negative = inhibition, most hits filed as inhibitors. 0.041% of 370,000 active. AID 485294;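 note: 0% = no-compound wells and -100% = no-enzyme wells; nearly all actives have a fitted effect of over 25% in size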
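20 mM phosphate pH 7.0 + 0.01% (detergent screen) or 0.0001% Triton X-100; 5.3 nM AmpC reagent; cpd preinc 15 min RT; nitrocefin (800 uM stock) to start; A480 q20 s × 4 min; Activity was normalised to no-enzyme and no-compound control wells.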
AmpC no deterg: AmpC beta-lactamase inhibition without detergent | P00811 | AmpC nitrocefin hydrolysis, absorbance 480 nm, 0.0001% Triton | Potency, µM (titrated, usually from 57.1 µM), without a hit: at the top dose activity change, negative = inhibition, actives largely listed as inhibitors | 0.52% of 330,000 active;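 note: plate controls were no compound for no effect and no enzyme for full effect; nearly all actives have a fitted effect of over 20% in size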
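20 mM phosphate pH 7.0 + 0.01% (detergent screen) or 0.0001% Triton X-100; 5.3 nM AmpC reagent; cpd preinc 15 min RT; nitrocefin (800 uM stock) to start; A480 q20 s × 4 min; Activity was normalised to no-enzyme and no-compound control wells.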
Sm TGR block: S. mansoni TGR enzyme inhibition. AID 485364. Potency, µM (doses to about 114 µM), inactives show at the highest dose activity change, negative = inhibition, hits mostly inhibitors. Q962Y6. purified TGR, DTNB reduction, TNB absorbance 405 nm. 3% of 360,000 active; note: nearly all actives have a fitted effect of over 60% in size
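First, TGR (20 nM dispensed) and NADPH were mixed with compound. Second, a 15 min room-temperature incubation followed. Third, further NADPH and then DTNB were added to start the reaction. Finally, TNB absorbance was monitored kinetically.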
Giardia FBPA inh-1: Giardia lamblia aldolase inhibition. A8B2U2. purified Giardia FBPA. Potency, µM (series often up to 59.6 µM), for the others: at the highest dose activity, negative = inhibition, usual class: inhibitors. 0.71% of 290,000 active. AID 2451; note: nearly all actives have a fitted effect of over 55% in size
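Giardia FBPA (40 nM reagent) was preincubated 10 min at RT with compound (up to 57.5 uM final), then substrate plus GAPDH/TPI/NAD/arsenate coupling system with diaphorase/resazurin was added; resorufin fluorescence (525/598 nm) was read after 20 min.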
RE007 growth inh: less growth of the S. pombe RE007 Vpr strain. Potency, µM (highest dose often 92.2 µM), inactives show top-dose activity change, negative = less growth, hits mostly inhibitors. 0.21% of 360,000 active. AID 651644. S. pombe RE007 Vpr strain, BacTiter-Glo ATP luminescence, 24 h; active = well fitted falling curve with a large enough effect; inconclusive = small, poorly fitted or top-dose-only effect; inactive = no such curve, though single readings can be large or run the other way; note: nearly all actives have a fitted effect of over 50% in size
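Fission yeast strain RE007, carrying one chromosomally integrated HIV-1 vpr copy, was seeded at OD 0.01 in PMG+AL medium with 23 nL pinned compound. After 24 h at 30 °C and 99% humidity, viability was read by BacTiter-Glo luminescence.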
Giardia growth: blocks growth of Giardia lamblia trophozoites. shares compounds with Giardia FBPA inh-1. Giardia lamblia trophozoite growth inhibition. Potency, µM (doses to about 57.5 µM), for the others: top-dose activity change, negative = inhibition, hits mostly inhibitors. 5% of 1,500 active. AID 2785;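 note: trophozoites exposed to compound for 48 h at 37 °C; nearly all actives have a fitted effect of over 70% in size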
Mammal cell tox: toxic to mammalian cells in Giardia aldolase counter-screen; shares compounds with Giardia FBPA inh-1; mammalian cell viability counter-screen, qHTS; Potency, µM (top dose mostly 57.5 µM), for the others: at the highest dose viability change, negative = toxicity, most hits filed as inhibitors; 4% of 1,500 active; AID 2786;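 note: Chinese hamster ovary cells used as mammalian cytotoxicity surrogate; viability measured as cellular ATP by luminescence; compound exposure lasted 48 h before reading; nearly all actives have a fitted effect of over 60% in size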
Giardia FBPA inh-2: confirmation of Giardia fructose-bisphosphate aldolase inhibitors; shares compounds with Giardia FBPA inh-1; purified Giardia aldolase enzyme activity, qHTS; Potency, µM (series often up to 57.5 µM), without a hit: top-dose activity change, negative = inhibition, hits mostly inhibitors; 5% of 1,500 active; AID 2787; note: nearly all actives have a fitted effect of over 45% in size
Rabbit aldolase: rabbit FBP aldolase inhibition by Giardia aldolase hits; shares compounds with Giardia FBPA inh-1; Rabbit muscle FBPA enzyme inhibition, selectivity counter-screen; Potency, µM (doses to about 57.5 µM), without a hit: top-dose activity, negative = inhibition, most hits filed as inhibitors; 4% of 1,500 active; AID 2794; note: nearly all actives have a fitted effect of over 60% in size
Target sequence (P00883 whole entry, looked up): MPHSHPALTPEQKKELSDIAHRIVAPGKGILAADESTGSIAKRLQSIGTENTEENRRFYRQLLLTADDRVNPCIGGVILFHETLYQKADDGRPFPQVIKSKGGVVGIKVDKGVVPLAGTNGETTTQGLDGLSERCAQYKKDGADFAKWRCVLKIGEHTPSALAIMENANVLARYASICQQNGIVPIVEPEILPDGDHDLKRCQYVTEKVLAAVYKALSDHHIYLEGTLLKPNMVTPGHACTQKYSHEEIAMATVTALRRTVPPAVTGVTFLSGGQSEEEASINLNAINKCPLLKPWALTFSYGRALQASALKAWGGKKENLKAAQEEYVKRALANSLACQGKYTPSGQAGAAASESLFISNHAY
GAPDH counter: GAPDH inhibition flagged for Giardia aldolase hits; shares compounds with Giardia FBPA inh-1; 6% of 1,500 active; GAPDH coupling enzyme counterscreen, biochemical, qHTS; AID 2795; Potency, µM (series often up to 57.5 µM), for inactives: top-dose activity change, negative = inhibition, hits mostly inhibitors; note: nearly all actives have a fitted effect of over 55% in size
Starred values were filed as active, the others as inactive; ? = inconclusive; / = no result given; ! = a repeat was not active; [ ] = another dose, or the depositor's remark. Shown are actives, neighbours in structure and some others; about 3.4% of the full set was active somewhere. Unless noted, calls come from the whole dose curve; as a rule, active = well fitted curve in the direction sought with a large enough effect; inconclusive = small, poorly fitted or top-dose-only effect, or another doubt; inactive = no such curve, though single readings can be large; an effect the other way counts as inactive or inconclusive. Unless noted, % is set by controls: 0 for no effect and ±100 for the full control effect; potency is the fitted concentration of half-maximal effect.

SMILES	AmpC inh detg	AmpC no deterg	Sm TGR block	Giardia FBPA inh-1	RE007 growth inh	Giardia growth	Mammal cell tox	Giardia FBPA inh-2	Rabbit aldolase	GAPDH counter
CCOC(=O)C1CCN(C(=O)Cn2ncc3c([nH]c4ccc(C)cc43)c2=O)CC1	12.3%	/	6.7%	/	/	/	/	/	/	/
Cc1ccc(-n2c(O)c(/C=N/c3ncn[nH]3)c3ccccc3c2=O)cc1	-6.9%	-16.3%	-15.0%	0.5%	10.6%	/	/	/	/	/
CC1=C(C(=O)N2CCOCC2)C(c2ccccc2F)C2=C(CCCC2=O)N1 (centres undefined)	-0.1%	-12.4%	0.2%	-14.0%	8.9%	/	/	/	/	/
Cc1ccc(Cl)cc1N1CCN(C(=O)CCS(=O)(=O)c2cc(Br)cc3c2N(C(=O)C2CC2)CC3)CC1	20.4%	/	-3.3%	/	/	/	/	/	/	/
Cc1snc2sc(C(=O)c3ccc(F)cc3)c(N)c12	-4.6%	-24.1%	-10.2%	6.29µM*	-6.3%	3.2%[38.3 µM]	-23.9%	39.8µM*	?	?
O=C(O)c1ccc(N2C(=O)CCCC2=O)cc1	2.8%	2.5%	-2.1%	-0.1%	3.2%	/	/	/	/	/
NC(=O)c1cccc2c1-c1ccccc1/C2=N/NC(N)=S	-1.5%	-15.3%	-9.0%	11.2µM*	-8.9%	-22.9%	-28.4%	-2.7%	0.0%	8.9%
Cc1cc(C)c(NC(=O)C2CCN(S(=O)(=O)c3c(C)noc3/C=C/c3ccccc3F)CC2)c(C)c1	3.6%	/	-7.5%	/	/	/	/	/	/	/
Cc1cc(C)cc(NC(=O)C(NCC2CCCO2)c2ccccc2)c1 (centres undefined)	-1.2%	73.1%	-2.8%	15.8µM*	-5.8%	-15.7%[10.4 µM]	7.7%	-0.6%	6.1%	8.3%
CCCCn1c(N)c(N(CC(C)C)C(=O)COC(=O)Cc2cccc(OC)c2)c(=O)[nH]c1=O	0.0%	-7.1%	-0.6%	/	0.9%	/	/	/	/	/
CC(=O)NNC(=O)c1sc(=S)n2c1[nH]c(=O)c1sccc12	-2.0%	-21.0%	0.2%	17.7µM*	-12.3%	-20.2%	3.3%	12.6%	?	-24.3%
COc1ccc(-c2ccnc3cc(C(=O)O)nn23)cc1	-2.5%	-9.5%	8.5%	17.7µM*	?	47.1%	23.1%	4.4%	-0.4%	7.2%
COc1ccc(N/C(=N/c2nc(C)cc(C)n2)NC(=O)c2ccccc2)cc1	-12.8%	-3.8%	7.5%	4.0%	25.8%	/	/	/	/	/
Cc1ncoc1C(=O)Nc1ncc([N+](=O)[O-])s1	-10.4%	-46.1%	-10.2%	17.7µM*	?	?	-17.5%	1.2%	1.7%	10.6%
CCCn1c(N)c(C(=O)CN(C)CC(=O)Nc2ccc(F)cc2)c(=O)[nH]c1=O	?	-21.3%	2.9%	/	13.6%	/	/	/	/	/
O=C(CCC1COc2ccccc2O1)NCC1COc2ccccc2O1 (centres undefined)	?	2.2%	-4.3%	0.7%	-11.3%	/	/	/	/	/
Cc1nc(NC(=O)CN2CCN(c3ccccc3F)CC2)sc1C(=O)N(C)C	-2.8%	6.5%	0.8%	3.16µM*	-18.2%	0.3%[10.4 µM]	-1.1%	3.9%	4.7%	-13.2%
N#CC(=C=[N-])C1=C(C#N)C(c2ccccc2F)C([n+]2ccccc2)C(O)(C2CC2)N1 (centres undefined)	-0.4%	-38.9%	-25.8%	-27.9%	4.1%	/	/	/	/	/
